Inconclusive results are not listed. Entries that show only a call come without a potency. Active and inactive are the calls of the source. Calls follow the shape of the dose curve; as a rule, active = well fitted curve in the direction sought with a large enough effect; inconclusive = small, poorly fitted or top-dose-only effect, or another doubt; inactive = no such curve, though single readings can be large; an effect the other way counts as inactive or inconclusive.
Columns and labels:
[1] = qHTS for inhibitors of adenylyl cyclases using a fission yeast platform: a pilot screen against the NCATS LOPAC library (AID 1347410)
Procedure, shortened: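 Inhibition of GNAS-stimulated AC9 activity in S. pombe was inferred from derepression of a PKA-repressed fbp1-GFP reporter, measured as cytometric fluorescence after 18 h at 30C with compounds at up to 57 µM.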

[2] = Validation qHTS assay for inhibitors of Activation Induced Cytidine Deaminase (AID): UDG Counterscreen signal (AID 1347427)
Procedure, shortened: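 Counterscreen read of UDG activity (2 U/mL, 4/3x) in the FRET deamination format with AID (1 uM, 4/3x), DJC20/DJC23 substrates (250 nM, 4x), 4 h at room temperature. NaOH stop, fluorescence at 560 ex/665 em.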

[3] = target: Single-stranded DNA cytosine deaminase (Homo sapiens) (UniProt Q9GZX7); assay: Validation qHTS assay for inhibitors of Activation Induced Cytidine Deaminase (AID): AID signal (AID 1347429)
Sequence of Single-stranded DNA cytosine deaminase (Homo sapiens) (Q9GZX7 whole entry, looked up): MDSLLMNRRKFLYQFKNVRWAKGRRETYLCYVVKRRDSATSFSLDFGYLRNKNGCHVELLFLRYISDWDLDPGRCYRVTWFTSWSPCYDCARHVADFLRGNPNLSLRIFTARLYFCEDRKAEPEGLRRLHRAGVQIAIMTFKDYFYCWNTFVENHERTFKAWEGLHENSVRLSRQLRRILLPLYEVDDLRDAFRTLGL
Procedure, shortened: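 In this coupled qHTS, AID deaminates a FRET-labelled ssDNA substrate in the presence of UDG over 4 hr at room temperature. Compounds span up to 114 uM final.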

[4] = target: Calcium and integrin-binding protein 1 (Homo sapiens) (UniProt Q99828); assay: Validation qHTS for Identification of Calcium Integrin Binding protein 1 (CIB1) Competitor (AID 1508618)
Sequence of Calcium and integrin-binding protein 1 (Homo sapiens) (Q99828 whole entry, looked up): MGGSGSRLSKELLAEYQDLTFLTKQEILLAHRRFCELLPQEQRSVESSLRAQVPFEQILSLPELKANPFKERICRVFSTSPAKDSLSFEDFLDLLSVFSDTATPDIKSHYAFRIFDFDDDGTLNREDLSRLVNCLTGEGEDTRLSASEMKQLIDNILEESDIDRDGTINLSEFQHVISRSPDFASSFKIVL
Procedure, shortened: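 CIB1-GST (1 uM final) in 5 mM HEPES pH 7.4, 125 mM NaCl, 5 mM CaCl2, 0.01% Tween20 was preincubated 15 min at room temperature with compound (up to 114 uM), then FITC-alphaIIb peptide (100 nM) added for 15 min; fluorescence polarization read.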

[5] = target: Calcium and integrin-binding protein 1 (Homo sapiens) (UniProt Q99828); assay: Confirmatory qHTS for Identification of Calcium Integrin Binding Protein 1 (CIB1) Competitor (AID 1508617); settings: CIB1 binding competition assay, biochemical qHTS; also: potency is read from the fitted curve at half-maximal effect; nearly all actives have a fitted effect of over 65% in size
Procedure, shortened: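 Fluorescence polarization competition: CIB1-GST (1 uM final) in 5 mM HEPES pH 7.4, 125 mM NaCl, 5 mM CaCl2, 0.01% Tween20 preincubated 15 min RT with compound (up to 114 uM), then FITC-alphaIIb peptide (100 nM) added, 15 min RT.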

Oc1ccc(/C=C/c2cc(O)cc(O)c2)cc1
outcome [1]: inactive
outcome [2]: inactive
outcome [3]: inactive
outcome [4]: inactive

O=C1c2ccccc2C(=O)c2c1ccc(O)c2O
Potency [5]: 17.8 µM (active)
